# Screens from PubChem.
# Shown are actives, neighbours in structure and some others; about 2.3% of the full set was active somewhere.
# AmpC inh detg: inhibitors of E. coli AmpC beta-lactamase with detergent; AmpC hydrolysis of nitrocefin, absorbance 480 nm, 0.01% Triton; Potency, µM (highest dose often 114 µM), for inactives: top-dose activity change, negative = inhibition, most hits filed as inhibitors; hit rate 0.041% among 370,000;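 also: 0% = no-compound wells and -100% = no-enzyme wells; nearly all actives have a fitted effect of over 25% in size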
# Target sequence (P00811 whole entry, looked up): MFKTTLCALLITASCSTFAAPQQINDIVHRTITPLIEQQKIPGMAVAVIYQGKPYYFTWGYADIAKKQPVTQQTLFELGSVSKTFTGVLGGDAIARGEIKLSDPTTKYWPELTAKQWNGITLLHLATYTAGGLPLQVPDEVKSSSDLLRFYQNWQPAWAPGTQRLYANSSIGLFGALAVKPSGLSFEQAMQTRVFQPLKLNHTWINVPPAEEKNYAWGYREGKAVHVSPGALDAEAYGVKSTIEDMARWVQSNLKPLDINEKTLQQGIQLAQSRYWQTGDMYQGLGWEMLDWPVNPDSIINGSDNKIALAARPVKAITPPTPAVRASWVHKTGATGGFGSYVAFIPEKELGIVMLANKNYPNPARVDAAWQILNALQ
#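 AmpC (5.3 nM in the dispensed reagent) in 20 mM phosphate pH 7.0 with 0.01% (detergent screen) or 0.0001% Triton X-100 was preincubated with compounds for 15 min at room temperature. Nitrocefin was then added from an 800 uM solution, and hydrolysis was followed at 480 nm.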
# AmpC inh no detg: blocks E. coli AmpC beta-lactamase in detergent-free assay; AID 485341; Potency, µM (doses to about 57.1 µM), without a hit: top-dose activity change, negative = inhibition, most hits filed as inhibitors; AmpC nitrocefin hydrolysis, absorbance 480 nm, 0.0001% Triton; hit rate 0.52% among 330,000;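 also: plate controls were no compound for no effect and no enzyme for full effect; nearly all actives have a fitted effect of over 20% in size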
#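 AmpC (5.3 nM in the dispensed reagent) in 20 mM phosphate pH 7.0 with 0.01% (detergent screen) or 0.0001% Triton X-100 was preincubated with compounds for 15 min at room temperature. Nitrocefin was then added from an 800 uM solution, and hydrolysis was followed at 480 nm.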
# Marburg entry inh: Marburg virus entry inhibition. Marburg virus pseudotyped entry inhibition, cell reporter. Potency, µM (doses to about 37.8 µM), for the others: at the highest dose activity change, negative = inhibition, hits mostly inhibitors. hit rate 1.8% among 300,000; calls by dose curve; tested in HEK293 cells
# AMA1-RON2 inh: AMA1-RON2 (P. falciparum) interaction inhibition | AlphaScreen AMA1-biotinylated RON2 peptide binding | Potency, µM (doses to about 58.2 µM), for inactives: at the top dose activity change, negative = inhibition, actives largely listed as inhibitors | hit rate 0.2% among 360,000;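 also: 0% = vehicle wells and -100% = peptide control; nearly all actives have a fitted effect of over 45% in size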
#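 AMA1 (3D7) with his tag at 25 nM final met compounds first, then biotinylated RON2 peptide at 25 nM; detection used donor plus acceptor beads, 10 µg/mL apiece, read by AlphaScreen after 30 min at room temperature.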
# LASV entry inh: Lassa virus entry inhibition; Lassa virus pseudotype entry inhibition, cell reporter; Potency, µM (titrated, usually from 37.9 µM), for the others: at the highest dose activity change, negative = inhibition, usual class: inhibitors; hit rate 1.2% among 300,000; AID 540256; calls by dose curve; tested in HEK293 cells; also: nearly all actives have a fitted effect of over 50% in size
# * hit, by the source's call; ? = inconclusive; / = not tested or not shown; [ ] = another dose, or the depositor's remark. Unless noted, calls follow the shape of the dose curve; as a rule, active = well fitted curve in the direction sought with a large enough effect; inconclusive = small, poorly fitted or top-dose-only effect, or another doubt; inactive = no such curve, though single readings can be large; an effect the other way counts as inactive or inconclusive. Unless noted, % is scaled to controls: 0 for no effect and ±100 for the full control effect; potency is read from the fitted curve at half-maximal effect.
SMILES,AmpC inh detg,AmpC inh no detg,Marburg entry inh,AMA1-RON2 inh,LASV entry inh
N#CC(C#N)=C1C=CC=CN1/C(=C\c1ccco1)C(=O)c1ccccc1,-3%,-29%,25µM*,-17%,?
Cc1ccc(OCC(=O)NCC(=O)OCc2cc(=O)n3nc(CC(C)C)sc3n2)cc1,-10%,/,/,/,0%[46.1 µM]
CCCS(=O)(=O)c1c(S(=O)(=O)CCC)c2cc(CC)ccn2c1C(=O)c1ccc(OC)cc1,-5%,/,16%[46.1 µM],/,-16%[46.1 µM]
CC(C)Cc1ccc(C(C)C(N)=NCCc2ccccc2)cc1 (configuration not stated),-4%,72%,2.2µM*,-10%,?
COc1cccc(NC(=O)CSc2nc3ccccc3nc2N2CCOCC2)c1,-10%,16%,?,0%,7.1µM*
CCC1CN2CCc3cc(OC)c(OC)cc3C2CC1CC1NCCc2c1[nH]c1ccc(O)cc21 (configuration not stated),/,/,0.22µM*,-9%,0.5µM*
Cn1cc(CN2CCCC(C(=O)Nc3cccc(-c4cc5ccccc5[nH]4)c3)C2)cn1 (configuration not stated),5%,139%,?,-29%,?
COc1ccccc1OC(C)C(=O)Nc1ccc(-c2nc3ccccc3s2)cc1 (configuration not stated),22%,/,?,/,1%[46.1 µM]
COc1ccc2c(c1)/C(=C\c1cccc(/C=C3/C(=O)Nc4ccc(OC)cc43)n1)C(=O)N2,/,/,1.6µM*,-9%,2.8µM*
O=C(O)CNC(=O)CC1S/C(=N/N=C/c2ccccc2O)NC1=O (configuration not stated),5%,-17%,/,86%,/
Cn1c2ccccc2c2cc(/C=N/NC(=O)c3cc(O)cc(O)c3)ccc21,1%,16µM*,?,-14%,11%[46.1 µM]
COc1ccc(Cl)cc1NC(=O)N1CCC(CN2CCc3ccccc3C2)CC1,1%,/,/,/,15%[46.1 µM]
CCOc1cccc(CNCCO)c1OCc1ccc(Cl)cc1,?,0%,?,-2%,-26%
COc1ccc([C@H]2CC(=O)c3sc(N)nc3C2)cc1,/,/,-2%[46.1 µM],/,/
COc1ccc(NC(=O)c2c(NC(=O)C(F)(F)F)sc3c2CCCCC3)cc1,11%,/,/,/,3.2µM*
CCc1cccc2c3c([nH]c12)[C@](CC)(CC(=O)O)OCC3,/,/,-19%,/,/
Cc1cccc(CS(=O)(=O)c2ncc(Cl)c(C(=O)Nc3c(C)cccc3C)n2)c1,1%,-9%,/,4%,/
CC(=O)N1CCN(c2ccc(NCc3ccc4c(c3)OCO4)cc2)CC1,2%,84%,?,1%,-3%
O=S(=O)(c1ccc(NC(=S)N/N=C/c2cccc(Oc3ccccc3)c2)cc1)N1CCOCC1,0%,-50%,-17%[46.1 µM],58%,?
Cc1ccc(NC(=O)Nc2nnc(-c3ccccc3)o2)cc1,-9%,-13%,29%[46.1 µM],-2%,12%
COc1cccc(OC)c1OCCNC[C@@H]1CSc2ccccc2O1,/,/,26µM*,/,/
COC(=O)C(C(C)=O)[C@@H](NC(=O)OC(C)(C)C)c1ccccc1 (some centres not stated),/,/,-7%[14.2 µM],/,/
Cc1ccc(-c2cc3nc(-c4ccccc4)cc(N)n3n2)cc1,4%,-26%,-17%[46.1 µM],3%,12%
CCn1c(=O)c(C(=O)CN(C)Cc2ccc(F)cc2)c(N)n(Cc2ccccc2)c1=O,9%,22%,10µM*,13%,-34%
Cc1cc(C)nc(N/C(=N\S(=O)(=O)Cc2ccccc2)Nc2ccccc2Br)n1,-7%,-1%,2.8µM*,-23%,4.1µM*
SMILES,AmpC inh detg,AmpC inh no detg,Marburg entry inh,AMA1-RON2 inh,LASV entry inh
CCn1c(CCCNC(=O)c2ccc(F)cc2)nc2ccccc21,?,35µM*,/,-5%,/
Cc1ccc(N(C(=O)c2sc(C)nc2C)C(C(=O)NCc2ccco2)c2ccccc2)cc1 (configuration not stated),-6%,103%,?,-5%,7.3µM*
c1ccc2c(c1)nc(N1CCOCC1)c1ccccc12,4%,26%,-20%[46.1 µM],13%,-30%[46.1 µM]
O=C(Nc1ccccc1C(=O)O)c1ccc(NC(=O)C2CC2)cc1,-7%,-15%,5µM*,-7%,?
CC(=O)[C@]1(O)Cc2c(O)c3c(c(O)c2[C@@H](O[C@H]2C[C@H](N)[C@H](O)[C@H](C)O2)C1)C(=O)c1c(O)cccc1C3=O,/,/,0.056µM*,/,0.16µM*
CCCCN1CCC(COC(=O)c2cc(Cl)c(N)c3c2OCCO3)CC1,-14%,-14%,11µM*,-5%,/
Cc1cc(N2CCN(S(=O)(=O)c3ccc(Cl)c(Cl)c3)CC2)c2ccccc2n1,1%,207%,/,-4%,/
CSc1ccc2c(c1)N(CCC1CCCCN1C)c1ccccc1S2 (configuration not stated),-17%,148%,10µM*,?,5.2µM*
COc1cc(C2c3cc4c(c(O)c3CC3COC(=O)C32)OCO4)cc(OC)c1OC (configuration not stated),/,/,?,4%,?
COc1cc(CNCc2cccs2)ccc1OCC(=O)NC(C)(C)C,-6%,-21%,9.2µM*,-2%,-3%
O=C(CN1C(=O)CC(c2ccc(F)cc2)=Nc2ccccc21)NCc1ccccc1Cl,2%,/,/,/,1%[46.1 µM]
Oc1c(Br)cc(Br)cc1-c1nc2ccccc2s1,3%,/,/,/,3%[46.1 µM]
CCN(CCCNC(=O)c1cc2cc3cc(C)ccc3nc2s1)c1cccc(C)c1,0%,/,/,/,?
CCOC(=O)c1cnc2ccccc2c1Nc1cccc(OC)c1,15%,/,/,/,-18%[46.1 µM]
O=C1N(Cc2cccc(Cl)c2)C[C@@H]2C[C@@H](c3cccn3-c3cccnc3)N3CCC[C@@]123,9%,124%,13µM*,-13%,?
O=C(C(Br)=Cc1ccccc1)c1ccccc1,/,/,5µM*,13%,?
O=C(NCCc1csc(-c2cccc(F)c2)n1)c1cccs1,19%,/,/,/,-12%[46.1 µM]
CC1CCN(c2ccccc2NC(=S)NC(=O)c2cccs2)CC1,-3%,10µM*,?,61%,-18%
CCCCn1c(N)c(S(=O)(=O)c2ccc(C)cc2)c2nc3ccccc3nc21,?,-35%,10µM*,20%,?
Nc1[nH]nc2nc(NCc3ccccc3)c3c(c12)CCN(Cc1ccccc1)C3,-19%,26%,?,-11%,13µM*
CCN(CC)c1ccc(Nc2nc(N3CCOCC3)c3ccccc3n2)cc1,0%,-10%,?,24µM*,18µM*
Cc1ccn2c(Nc3ccccc3)c(-c3ccccn3)nc2c1,?,-19%,?,40%,5.8µM*
CCO[C@@H]1C[C@@]1(C=C[C@@H](C)[C@H](OC)c1ccccc1Br)C(=O)OC,/,/,-14%[14.2 µM],/,/
CCC(=O)C1=C(c2cccc([N+](=O)[O-])c2)N(C(=O)CC)n2c(nnc2C2CCCCC2)S1,4%,/,/,/,?
Cc1csc(NC(=O)c2ccc3ccccc3n2)n1,-20%,-18%,?,36%,?
CN(C(=O)CSc1nnc(-c2ccc([N+](=O)[O-])cc2)o1)C1CCCCC1,22%,/,4%[46.1 µM],/,2%[46.1 µM]
